This note sets out measurements from PubChem BioAssay (NCI).

Structures are written as SMILES. Compounds without any hit were thinned out: in the full panel of roughly 83,000, 20% have a hit.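 Method: cells in 96-well plates; compound added at one concentration; 48 h incubation; percent growth measured; values under 10 scored active.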 Values without a mark were called inactive. Active and inactive are the calls of the source.

Test systems include NCI-H23 lung; NCI-H226 lung; NCI-H322M lung; HOP-62 NSCLC; NCI-H460 lung; HOP-92 NSCLC; NCI-H522 lung; A549/ATCC NSCLC; 786-0 renal; COLO 205 colon; DU-145 prostate; K-562 leukemia; MALME-3M melanoma; MDA-MB-231 breast; RXF 393 renal; SF-268 CNS; SF-295 CNS; SF-539 CNS; UACC-257 melanoma; M14 melanoma.
Common to all, as to assay: NCI-60 one-dose screen, 48 h (100 = growth as untreated, 0 = no growth, -100 = all killed)
Details in all cases: 10 µM unless noted

Turning to `Cc1cccc(C)c1NC(=O)CSC(=S)N1CCN(CCOCCO)CC1`, the growth in the test on NCI-H23 lung was 100%; in the test with NCI-H226 lung it was 117%; with NCI-H322M lung, 85.8%; in the test with HOP-62 NSCLC, 105%; in the test with NCI-H460 lung, 114%; with HOP-92 NSCLC, 110%. Moreover, the growth in the test with NCI-H522 lung is 90%; with A549/ATCC NSCLC, 101%; with 786-0 renal it was 96.4%; in the test with COLO 205 colon, 113%; in the test with DU-145 prostate, 101%; with K-562 leukemia, 96%. Also, the growth in the test with MALME-3M melanoma was 87.3%; in the test on MDA-MB-231 breast, 116%; in the test on RXF 393 renal, 125%; with SF-268 CNS, 93.9%; in the test with SF-295 CNS, 95.9%; with SF-539 CNS, 94.3%. The values for the growth with UACC-257 melanoma and with M14 melanoma were 112% and 100%, respectively.

As to `Cc1ccnc2c(OCc3ccccc3)cccc12`, the growth was 93.5% in the test on NCI-H23 lung; 81.9% in the test on NCI-H226 lung; 76.4% with NCI-H322M lung; 106% in the test on HOP-62 NSCLC; 86.1% with NCI-H460 lung; 53.4% with HOP-92 NSCLC. Also, the growth was 105% in the test with NCI-H522 lung; 93.5% in the test with A549/ATCC NSCLC; 96.1% with 786-0 renal; 113% in the test with COLO 205 colon; 97.1% in the test with DU-145 prostate; 99.2% in the test on K-562 leukemia. For the same compound, the growth was 84.4% in the test on MALME-3M melanoma; 72.1% in the test with MDA-MB-231 breast; 95.1% in the test with RXF 393 renal; 92.5% in the test with SF-268 CNS; 89.9% in the test with SF-295 CNS; 104% in the test with SF-539 CNS. Also, the growth in the test on UACC-257 melanoma was 115%; in the test with M14 melanoma, 93.4%.

As for `N=c1c(S(=O)(=O)c2ccccc2)cc2c(=O)n3ccccc3nc2n1C1CCCC1`, the growth is 95.8% in the test with NCI-H23 lung; 91.9% in the test with NCI-H226 lung; 74.9% with NCI-H322M lung; 79% in the test with HOP-62 NSCLC; 105% in the test with NCI-H460 lung; 39.4% in the test on HOP-92 NSCLC. The growth in the test on NCI-H522 lung was 92%; in the test with A549/ATCC NSCLC it was 80.2%; in the test with 786-0 renal it was 80.8%; with COLO 205 colon, 113%; in the test on DU-145 prostate, 93.2%; in the test on K-562 leukemia it was 76.6%. Moreover, the growth in the test with MALME-3M melanoma was 108%; with MDA-MB-231 breast, 64%; with RXF 393 renal, 86%; with SF-268 CNS, 83.5%; in the test with SF-295 CNS it was 91.2%; in the test on SF-539 CNS, 83.7%. Besides, the growth with UACC-257 melanoma is 111%; with M14 melanoma it was 110%.

For `CCCC1CCCCN1C(=O)OCC(C)C` (stereo not given), the growth with NCI-H23 lung was 152%; with NCI-H226 lung, 105%; with NCI-H322M lung it was 104%; with HOP-62 NSCLC it was 118%; in the test on NCI-H460 lung it was 107%; with HOP-92 NSCLC it was 113%. The growth in the test on NCI-H522 lung was 99.4%; with A549/ATCC NSCLC, 104%; in the test with 786-0 renal, 106%; in the test on COLO 205 colon, 99.7%; in the test on DU-145 prostate, 104%; in the test on K-562 leukemia it was 103%. Besides, the growth in the test with MALME-3M melanoma was 107%; in the test on MDA-MB-231 breast it was 109%; in the test on RXF 393 renal, 119%; with SF-268 CNS, 96.1%; in the test on SF-295 CNS, 94.5%; with SF-539 CNS, 100%. The growth in the test on UACC-257 melanoma was 110%; in the test on M14 melanoma, 109%.

`O=C1c2ccccc2NC(c2cn(-c3ccccc3)nc2-c2cccnc2)N1Cc1ccccc1` (stereo not given): the growth is 92.3% in the test with NCI-H23 lung; 109% in the test on NCI-H226 lung; 93% with NCI-H322M lung; 111% with HOP-62 NSCLC; 108% with NCI-H460 lung; 93.4% in the test on HOP-92 NSCLC. The growth in the test with NCI-H522 lung was 78.4%; in the test with A549/ATCC NSCLC, 102%; in the test on 786-0 renal, 89.9%; with COLO 205 colon, 121%; with DU-145 prostate, 101%; with K-562 leukemia, 96.8%. Besides, the growth is 119% with MALME-3M melanoma; 94.3% in the test on MDA-MB-231 breast; 97.6% in the test with RXF 393 renal; 84.8% in the test with SF-268 CNS; 92% in the test with SF-295 CNS; 95.6% in the test with SF-539 CNS. Moreover, the growth is 123% in the test on UACC-257 melanoma and 106% in the test on M14 melanoma.

Take `CC1(C)CC[C@]2(C(=O)Nc3ccccn3)CC[C@]3(C)C(=CC[C@@H]4[C@@]5(C)C/C(=C/c6ccncc6)C(=O)C(C)(C)[C@@H]5CC[C@]43C)[C@@H]2C1`: the growth with NCI-H23 lung was 34.4%; in the test on NCI-H226 lung it was 28.1%; in the test with NCI-H322M lung it was 62.6%; in the test with HOP-62 NSCLC, 70.9%; with NCI-H460 lung, 6.3% (active); in the test with HOP-92 NSCLC it was 43.4%. The growth in the test with NCI-H522 lung is 40.1%; in the test with A549/ATCC NSCLC, 26.6%; with 786-0 renal it was 44.2%; in the test with COLO 205 colon, 2.97% (active); in the test with DU-145 prostate it was 33.9%; in the test on K-562 leukemia, 11%. In addition, the growth in the test with MALME-3M melanoma was -2.79% (active); in the test on MDA-MB-231 breast, 48.8%; in the test with RXF 393 renal, -21.5% (active); in the test on SF-268 CNS, 72.5%; in the test on SF-295 CNS it was 30.8%; in the test with SF-539 CNS it was 16.2%. Further, the growth in the test on UACC-257 melanoma is 48.4%; with M14 melanoma, 20.6%.

As to `Cc1cc(N2CCCCC2)nc(N(CCCNc2ccnc3cc(Cl)ccc23)Cc2ccco2)n1`, the growth with NCI-H23 lung is 21.4%; in the test with NCI-H226 lung, 57.1%; in the test on NCI-H322M lung it was 19.6%; in the test on HOP-62 NSCLC, 8.53% (active); in the test on NCI-H460 lung it was 10.7%; in the test with HOP-92 NSCLC, -6.02% (active). The growth is 49.9% in the test on NCI-H522 lung; 18.4% with A549/ATCC NSCLC; 24.2% with 786-0 renal; -35.3% (active) with COLO 205 colon; 39% in the test on DU-145 prostate; 3.78% (active) with K-562 leukemia. Further, the growth was -5.59% (active) in the test with MALME-3M melanoma; 21.8% in the test on MDA-MB-231 breast; 19.6% in the test with RXF 393 renal; 44% with SF-268 CNS; 20.3% with SF-295 CNS; -36.5% (active) with SF-539 CNS. Moreover, the growth in the test on UACC-257 melanoma is 49.4%; in the test on M14 melanoma it was -74.4% (active).

For `N#Cc1c(-c2ccc(O)cc2)c2c(N)nn(-c3ccccc3)c2[nH]c1=O`, the growth in the test on NCI-H23 lung was 98.9%; in the test with NCI-H226 lung, 94.5%; in the test with NCI-H322M lung, 103%; with HOP-62 NSCLC it was 100%; in the test on NCI-H460 lung, 110%; in the test on HOP-92 NSCLC, 96.6%. Also, the growth is 91.3% in the test with NCI-H522 lung; 117% in the test with A549/ATCC NSCLC; 107% with 786-0 renal; 122% in the test on COLO 205 colon; 109% in the test on DU-145 prostate; 107% in the test on K-562 leukemia. Further, the growth in the test with MALME-3M melanoma was 105%; in the test with MDA-MB-231 breast it was 97.8%; with RXF 393 renal, 113%; in the test with SF-268 CNS, 100%; in the test with SF-295 CNS, 110%; with SF-539 CNS, 95.7%. Further, the growth is 109% in the test on UACC-257 melanoma and 99.4% in the test on M14 melanoma.
